The values that follow come from ChEMBL document CHEMBL3988442, “University of Dundee, Small-Polar-MMV Screening Library” (2021).

For some of these results: Measured potencies and affinities stand elsewhere.

Holding throughout (design): scale not given: direction of the effect not stated beside the values
Assay [1] concerns the target Protein translocase subunit SecA (Escherichia coli (strain K12)) (UniProt P10408). Put plainly: Assay to Identify E. coli SecA ATPase Inhibitors. It counts as functional. Conditions: 30 µM.
Assay [2] deals with T1, Ubiquitin-activating enzyme e1, putative (Leishmania donovani (strain BPK282A1)) (UniProt E9BSI1).
T1 sequence (whole entry): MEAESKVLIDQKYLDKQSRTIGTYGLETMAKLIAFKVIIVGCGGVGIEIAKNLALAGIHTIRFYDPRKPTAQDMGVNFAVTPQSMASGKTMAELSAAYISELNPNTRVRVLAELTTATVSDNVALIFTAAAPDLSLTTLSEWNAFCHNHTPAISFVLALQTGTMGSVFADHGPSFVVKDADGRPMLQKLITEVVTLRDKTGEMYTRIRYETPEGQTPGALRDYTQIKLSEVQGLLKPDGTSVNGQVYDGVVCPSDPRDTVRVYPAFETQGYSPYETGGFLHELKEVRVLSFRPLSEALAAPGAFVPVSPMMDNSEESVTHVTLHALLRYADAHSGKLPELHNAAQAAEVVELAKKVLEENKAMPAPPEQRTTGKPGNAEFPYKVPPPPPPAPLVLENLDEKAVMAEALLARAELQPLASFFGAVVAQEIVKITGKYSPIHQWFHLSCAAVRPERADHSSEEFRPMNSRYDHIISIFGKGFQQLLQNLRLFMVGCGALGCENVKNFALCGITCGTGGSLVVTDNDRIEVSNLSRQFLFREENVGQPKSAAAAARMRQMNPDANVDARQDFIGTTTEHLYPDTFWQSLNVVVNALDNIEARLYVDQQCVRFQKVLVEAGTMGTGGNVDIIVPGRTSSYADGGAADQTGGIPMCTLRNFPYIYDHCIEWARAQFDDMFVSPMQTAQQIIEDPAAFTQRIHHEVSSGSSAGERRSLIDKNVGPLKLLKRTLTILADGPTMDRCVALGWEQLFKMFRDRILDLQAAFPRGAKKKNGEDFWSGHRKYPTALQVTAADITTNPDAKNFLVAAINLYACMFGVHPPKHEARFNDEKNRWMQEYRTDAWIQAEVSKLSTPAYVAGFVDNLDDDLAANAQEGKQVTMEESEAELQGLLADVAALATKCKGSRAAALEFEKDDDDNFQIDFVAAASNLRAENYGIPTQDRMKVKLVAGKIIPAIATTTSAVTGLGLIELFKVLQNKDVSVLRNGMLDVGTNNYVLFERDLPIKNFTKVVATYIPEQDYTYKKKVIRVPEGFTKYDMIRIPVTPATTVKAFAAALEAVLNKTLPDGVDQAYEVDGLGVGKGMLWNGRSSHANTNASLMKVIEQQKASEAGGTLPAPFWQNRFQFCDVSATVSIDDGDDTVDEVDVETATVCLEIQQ
Put plainly: Leishmania donovani Ubiquitin Activating Enzyme (LdE1). In kind it is functional. As to conditions: 30 µM.

In assay [3] the target is AMP-activated protein kinase, AMPK (Homo sapiens) (UniProt P54646+O43741+P54619+Q9UGJ0+Q9Y478+Q13131+Q9UGI9). The assay can be described thus: AMP-dependent Kinase enzyme assay. An in vitro enzyme assay that detects ADP turnover that is directly proportional to AMPK activity. This uses naive AMPK that is activated during the assay with MK-8722. As to conditions: 30 µM. It counts as functional.

For assay [4], the target named is Sialic acid-binding Ig-like lectin 9 (Homo sapiens) (UniProt Q9Y336). The assay can be described thus: Hs-Siglec9 ALPHAscreen SOP 20170721. As to conditions: 10 µM.
The next assay concerns Trypanosoma cruzi. Put plainly: Trypanosoma cruzi phosphomannomutase and mannose-1-phosphate guanylyltransferase assay. In kind it is functional. Conditions: 10 µM.
In assay [5] the target is T2, Arginase-2, mitochondrial (Homo sapiens) (UniProt P78540).
T2 sequence (whole entry): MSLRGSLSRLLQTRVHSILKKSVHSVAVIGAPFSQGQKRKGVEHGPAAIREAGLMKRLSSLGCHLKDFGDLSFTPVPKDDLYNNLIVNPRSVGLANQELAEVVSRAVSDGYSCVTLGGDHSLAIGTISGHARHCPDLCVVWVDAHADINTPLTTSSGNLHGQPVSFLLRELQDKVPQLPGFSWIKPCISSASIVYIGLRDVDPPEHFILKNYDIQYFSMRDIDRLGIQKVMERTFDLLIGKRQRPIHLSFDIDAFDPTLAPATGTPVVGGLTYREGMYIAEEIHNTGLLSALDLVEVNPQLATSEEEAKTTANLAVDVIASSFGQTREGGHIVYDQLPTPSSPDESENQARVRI
Put plainly: in vitro enzyme assay to detect the production of urea directly proportional to the activity of Arginase II. Further: in the data most compounds retested in dose-response had high values. In kind it is functional. As to conditions: 33.3 µM.

The target in assay [6] is T3, Proteasome subunit beta (Trypanosoma cruzi) (UniProt O96673).
T3 sequence (whole entry): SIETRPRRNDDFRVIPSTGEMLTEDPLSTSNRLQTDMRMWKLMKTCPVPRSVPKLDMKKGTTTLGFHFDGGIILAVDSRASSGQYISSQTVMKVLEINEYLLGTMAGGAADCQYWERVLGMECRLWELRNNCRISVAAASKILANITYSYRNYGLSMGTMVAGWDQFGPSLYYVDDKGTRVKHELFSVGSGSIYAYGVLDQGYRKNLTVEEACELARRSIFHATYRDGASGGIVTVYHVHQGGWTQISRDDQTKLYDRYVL
Put plainly: Trypanosoma cruzi proteasome chymotrypsin-like activity (TcProtChymo) assay. Further: in the data most compounds retested in dose-response had high values. In kind it is functional. As to conditions: 9.37 µM.

Another assay is filed under the species Homo sapiens. Put plainly: To identify inhibition of the IFN signalling (Jak-Stat) pathway via expression of an eGFP reporter gene under the control of an IFN-stimulated response element (ISRE) containing MxA promoter. In kind it is functional. As to conditions: 30 µM.
The target in assay [7] is T4, Tyrosyl-tRNA synthetase, putative (Trypanosoma cruzi (strain CL Brener)) (UniProt Q4DSP6).
T4 sequence (whole entry): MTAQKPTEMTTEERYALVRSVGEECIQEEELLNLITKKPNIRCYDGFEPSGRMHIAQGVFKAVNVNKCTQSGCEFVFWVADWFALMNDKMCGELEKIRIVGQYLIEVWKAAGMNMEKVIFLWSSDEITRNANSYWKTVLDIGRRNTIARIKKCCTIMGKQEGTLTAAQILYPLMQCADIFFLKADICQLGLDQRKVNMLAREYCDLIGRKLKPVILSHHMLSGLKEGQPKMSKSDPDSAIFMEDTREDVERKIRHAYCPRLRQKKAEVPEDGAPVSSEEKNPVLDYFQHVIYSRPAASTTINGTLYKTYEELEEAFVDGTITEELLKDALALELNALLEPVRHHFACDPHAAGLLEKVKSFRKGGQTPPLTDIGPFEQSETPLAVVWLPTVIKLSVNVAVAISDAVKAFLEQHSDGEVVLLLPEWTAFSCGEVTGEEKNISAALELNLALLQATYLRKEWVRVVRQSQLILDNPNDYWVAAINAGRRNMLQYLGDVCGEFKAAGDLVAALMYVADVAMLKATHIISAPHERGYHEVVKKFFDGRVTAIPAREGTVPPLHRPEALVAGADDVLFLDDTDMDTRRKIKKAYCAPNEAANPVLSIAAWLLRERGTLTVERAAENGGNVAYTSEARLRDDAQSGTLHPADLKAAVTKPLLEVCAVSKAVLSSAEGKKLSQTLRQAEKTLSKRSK
The assay can be described thus: Trypanosoma cruzi tyrosyl tRNA synthetase (TcYRS) _High Tyrosine SOP. Further: in the data most compounds retested in dose-response had high values. In kind it is functional. Conditions: 30 µM.

The target of assay [8] is T4, Tyrosyl-tRNA synthetase, putative (Trypanosoma cruzi (strain CL Brener)). Put plainly: Trypanosoma cruzi tyrosyl tRNA synthetase (TcYRS) SOP. In kind it is functional. As to conditions: 30 µM.
The target of assay [9] is Chromo domain-containing protein 1 (Saccharomyces cerevisiae (strain ATCC 204508 / S288c) (Baker's yeast)) (UniProt P32657). The assay can be described thus: ScCHD-1 Enzyme Inhibition Assay. Further: in the data most compounds retested in dose-response had high values. As to conditions: 30 µM. It counts as functional.
Chromo domain-containing protein 1 (Saccharomyces cerevisiae (strain ATCC 204508 / S288c) (Baker's yeast)), sequence (P32657 whole entry, the tested form may be a part): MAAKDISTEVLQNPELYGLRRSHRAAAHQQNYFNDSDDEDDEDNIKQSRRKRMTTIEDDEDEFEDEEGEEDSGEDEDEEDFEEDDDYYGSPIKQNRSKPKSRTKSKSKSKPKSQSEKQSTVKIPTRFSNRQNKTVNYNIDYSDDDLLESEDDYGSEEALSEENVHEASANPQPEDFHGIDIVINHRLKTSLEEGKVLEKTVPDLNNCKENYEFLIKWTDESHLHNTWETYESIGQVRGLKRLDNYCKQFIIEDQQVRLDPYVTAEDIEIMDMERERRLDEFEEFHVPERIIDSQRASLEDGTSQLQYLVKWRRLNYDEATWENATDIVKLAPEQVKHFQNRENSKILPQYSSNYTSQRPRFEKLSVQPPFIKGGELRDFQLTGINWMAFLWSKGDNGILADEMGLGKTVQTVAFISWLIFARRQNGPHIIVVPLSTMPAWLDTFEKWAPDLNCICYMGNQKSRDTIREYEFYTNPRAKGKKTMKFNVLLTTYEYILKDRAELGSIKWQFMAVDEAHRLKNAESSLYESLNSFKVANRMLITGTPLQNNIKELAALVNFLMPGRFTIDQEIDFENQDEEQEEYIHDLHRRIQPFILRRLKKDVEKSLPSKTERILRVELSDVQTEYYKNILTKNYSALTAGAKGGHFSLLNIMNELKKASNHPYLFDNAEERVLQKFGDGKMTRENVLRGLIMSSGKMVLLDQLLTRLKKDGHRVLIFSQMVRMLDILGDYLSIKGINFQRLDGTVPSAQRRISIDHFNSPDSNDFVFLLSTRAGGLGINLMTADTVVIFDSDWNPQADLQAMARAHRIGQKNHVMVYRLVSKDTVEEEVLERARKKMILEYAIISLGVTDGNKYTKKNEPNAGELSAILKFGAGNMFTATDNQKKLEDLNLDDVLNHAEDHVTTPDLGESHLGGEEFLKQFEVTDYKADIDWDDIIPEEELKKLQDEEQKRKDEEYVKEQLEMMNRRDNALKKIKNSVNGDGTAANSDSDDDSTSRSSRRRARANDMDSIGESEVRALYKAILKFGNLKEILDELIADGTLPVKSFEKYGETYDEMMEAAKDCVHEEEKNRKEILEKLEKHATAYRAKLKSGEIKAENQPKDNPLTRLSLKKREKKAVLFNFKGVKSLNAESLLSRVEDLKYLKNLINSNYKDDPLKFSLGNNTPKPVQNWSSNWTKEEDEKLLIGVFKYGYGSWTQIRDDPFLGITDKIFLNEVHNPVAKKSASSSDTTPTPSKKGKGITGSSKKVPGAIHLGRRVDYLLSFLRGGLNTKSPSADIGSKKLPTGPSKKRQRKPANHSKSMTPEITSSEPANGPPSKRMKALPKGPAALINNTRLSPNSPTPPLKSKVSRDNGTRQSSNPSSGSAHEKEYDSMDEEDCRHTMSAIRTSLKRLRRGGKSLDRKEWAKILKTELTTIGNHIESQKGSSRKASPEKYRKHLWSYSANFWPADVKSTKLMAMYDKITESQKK

Protein translocase subunit SecA (Escherichia coli (strain K12)), sequence (P10408 whole entry): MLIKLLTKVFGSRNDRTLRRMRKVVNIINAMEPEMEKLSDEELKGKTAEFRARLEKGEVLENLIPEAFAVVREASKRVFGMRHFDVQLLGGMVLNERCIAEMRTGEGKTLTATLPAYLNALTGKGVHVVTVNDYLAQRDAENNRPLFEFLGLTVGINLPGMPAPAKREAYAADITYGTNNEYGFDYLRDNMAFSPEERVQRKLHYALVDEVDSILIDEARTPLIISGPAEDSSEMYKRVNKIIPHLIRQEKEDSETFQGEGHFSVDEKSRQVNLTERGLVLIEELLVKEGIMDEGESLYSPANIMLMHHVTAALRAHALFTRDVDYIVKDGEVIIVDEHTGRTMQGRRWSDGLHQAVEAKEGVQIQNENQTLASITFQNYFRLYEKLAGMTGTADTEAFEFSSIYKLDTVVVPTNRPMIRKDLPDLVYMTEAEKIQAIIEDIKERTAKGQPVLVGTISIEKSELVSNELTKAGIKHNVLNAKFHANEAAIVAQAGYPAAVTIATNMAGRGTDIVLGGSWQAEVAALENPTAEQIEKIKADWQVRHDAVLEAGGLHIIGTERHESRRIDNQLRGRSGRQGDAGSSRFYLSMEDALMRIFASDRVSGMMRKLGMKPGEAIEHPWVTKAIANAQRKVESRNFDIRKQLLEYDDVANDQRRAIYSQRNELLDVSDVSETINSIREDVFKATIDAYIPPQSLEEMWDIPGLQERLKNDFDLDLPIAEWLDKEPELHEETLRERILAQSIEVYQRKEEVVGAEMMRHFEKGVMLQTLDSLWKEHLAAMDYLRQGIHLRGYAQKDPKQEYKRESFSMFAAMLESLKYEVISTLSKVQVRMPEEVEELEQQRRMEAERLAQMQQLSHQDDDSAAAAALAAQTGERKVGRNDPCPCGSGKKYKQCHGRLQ
Sialic acid-binding Ig-like lectin 9 (Homo sapiens), sequence (Q9Y336 whole entry): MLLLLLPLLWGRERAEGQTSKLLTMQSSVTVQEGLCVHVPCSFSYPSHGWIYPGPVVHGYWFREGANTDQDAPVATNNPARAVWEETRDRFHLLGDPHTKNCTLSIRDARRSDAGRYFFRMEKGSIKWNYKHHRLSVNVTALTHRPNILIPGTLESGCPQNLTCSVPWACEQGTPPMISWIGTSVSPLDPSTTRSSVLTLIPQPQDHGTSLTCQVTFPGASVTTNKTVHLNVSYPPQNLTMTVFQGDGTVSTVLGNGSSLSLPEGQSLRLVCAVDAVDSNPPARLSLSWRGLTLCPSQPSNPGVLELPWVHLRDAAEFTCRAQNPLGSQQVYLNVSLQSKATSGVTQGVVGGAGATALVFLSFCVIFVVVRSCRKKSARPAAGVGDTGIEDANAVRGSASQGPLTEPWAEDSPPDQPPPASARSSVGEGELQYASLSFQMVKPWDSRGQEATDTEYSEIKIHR

Consider `CC(=O)NCC(=O)N1CCN(CC2CC2)c2ncccc2C1`, for which the Percent Effect in [1] is -4.55%; in assay [2], 8%; in assay [3] it was 8.23%; in assay [4] it was 6.27%; with Trypanosoma cruzi, -0.394%; in assay [5], -0.233%. The Percent Effect in [6] is 11%; in the assay filed under Homo sapiens it was 0.904%; in [7] it was 9.57%; in [8], 16.7%; in assay [9], -2.61%.
On to `CS(=O)(=O)NCc1nnc2n1CCN(Cc1cccs1)C2`, for which the Percent Effect in assay [1] is -3.62%; in assay [2], 2.7%; in [3], 7.63%; in assay [4] it was -1.91%; with Trypanosoma cruzi it was 0.684%; in assay [5], -3.5%. Also, the Percent Effect in assay [6] worked out at 13.5%; in the assay filed under Homo sapiens it was 6.95%; in [7], 5.41%; in assay [8], 12.8%; in [9] it was 3.73%.
With `CCS(=O)(=O)CC(=O)NC(c1ccc(F)cc1)C1CCCC1` (stereo not drawn), the Percent Effect in assay [1] was -5.43%; in assay [2], 0%; in assay [3] it was 132%; in [4] it was 2.49%; in the assay with Trypanosoma cruzi, -4.58%; in [5], -2.37%. For the same molecule, the Percent Effect in [6] was 17%; in the assay listed under Homo sapiens, 6.16%; in [7], 3.19%; in [8], 5.2%; in assay [9], -4.36%.
For `Cc1ccc(CNC2CCN(CCc3ccncc3)CC2)cc1C`, the Percent Effect in [1] is -4.25%; in assay [2] it was -5.41%; in assay [3], -4.58%; in [4], 7.82%; in the assay on Trypanosoma cruzi, 5.47%; in assay [5] it was 18.8%. The Percent Effect was 5.5% in assay [6]; -6.77% in the assay listed under Homo sapiens; 2.97% in [7]; 8.54% in assay [8]; 29.8% in assay [9].
As for `Cn1cnc2c1C(COCC1CCOCC1)CN(C(=O)c1ccoc1)C2` (stereo not drawn), the Percent Effect in [1] was 1.37%; in assay [2] it was 18.7%; in assay [3], 4.82%; in assay [4] it was -8.07%; in the assay with Trypanosoma cruzi it was 1.38%; in assay [5] it was -1.63%. Also, the Percent Effect is 14.5% in [6]; -17.8% in the assay filed under Homo sapiens; 1.06% in assay [7]; 6.41% in [8]; -5.31% in assay [9].
Regarding `O=C(CSC1=NS(=O)(=O)c2cc(F)ccc2N1)Nc1cccc(Cl)c1`, the Percent Effect in assay [1] is -1.88%; in assay [2] it was -39%; in [3], 1.02%; in [4] it was -0.207%; with Trypanosoma cruzi it was 2.86%; in [5], -0.645%. Further, the Percent Effect was 21.1% in assay [6]; 26.7% in the assay listed under Homo sapiens; -10.6% in assay [7]; -8.97% in assay [8]; -11.3% in assay [9].
For `CS(=O)(=O)CCC(=O)N1CCC2(CCCN(C3CCOCC3)C2=O)C1` (stereo not drawn), the Percent Effect in [1] is 0.12%; in assay [2], 8.22%; in assay [3] it was -3.26%; in assay [4], 6.39%; in the assay with Trypanosoma cruzi it was 1.19%; in assay [5], -3.19%. For the same molecule, the Percent Effect in assay [6] was 12.6%; in the assay listed under Homo sapiens it was -2.62%; in assay [7], 6.25%; in assay [8], 13.6%; in assay [9] it was -3.06%.
With `CCCNC(=O)c1ccc(NC(=O)c2cccc(OCC)c2)cc1`, the Percent Effect is 1.49% in assay [1]; -5.41% in assay [2]; 0.466% in [3]; -0.164% in assay [4]; -1.16% with Trypanosoma cruzi; 0.952% in [5]. Moreover, the Percent Effect turned out to be 7.07% in assay [6]; 3.02% in the assay listed under Homo sapiens; 0.529% in assay [7]; 2.44% in assay [8]; 2.44% in assay [9].
